Laboratory results taken from PubChem BioAssay AID1159580 (chemical genetic matrix, 2015).
The campaign covered roughly 5,500 compounds. About 2,000 (36%) were called active. Not shown: some 18% with an inconclusive outcome. Rule as the data show it: active = normalized growth mostly below about 0.91 (no sharp cut-off); inconclusive = no clear call, values can overlap the other calls; inactive = mostly above about 0.92. The list shows a part of the results.

Experiment: chemical genetic growth profiling, strain panel (AID 1159580);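 also: tested at 20 µM; growth read once vehicle control cultures reached saturation at 30 °C; 1 = growth at the plate median or of vehicle wells; lower values mean less growth of the strain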
Conditions: growth OD

Measured: normalized growth

C[C@@H]1C(=O)O[C@H]2[C@H]1CC[C@@]1(C)C=CC(=O)[C@@]3(C)O[C@@]213
inactive: S. cerevisiae deletion strains, locus YKL009W, strain mrt4, hits give low values 1.03 | S. cerevisiae deletion strains, locus YKL068W, hits give low values 1.01 | S. cerevisiae deletion strains, locus YKL085W, strain MDH1 (second series), hits give low values 1.01 | S. cerevisiae deletion strains, locus YKL085W, strain MDH1, hits give low values 1.01 | S. cerevisiae deletion strains, locus YKL160W, strain elf1, hits give low values 0.963 | S. cerevisiae deletion strains, locus YKL190W, strain CNB1, hits give low values 1.01 | S. cerevisiae deletion strains, locus YKR001C, strain vps1, hits give low values 1 | S. cerevisiae deletion strains, locus YKR026C, strain gcn3, hits give low values 1.01 | S. cerevisiae deletion strains, locus YKR091W, strain srl3, hits give low values 1 | S. cerevisiae deletion strains, locus YLL001W, strain dnm1, hits give low values 1.02 | S. cerevisiae deletion strains, locus YLL026W, hits give low values 1.01 | S. cerevisiae deletion strains, locus YLL041C, strain sdh2, hits give low values 1.01 | S. cerevisiae deletion strains, locus YLR027C, strain aat2, hits give low values 1.02 | S. cerevisiae deletion strains, locus YLR039C, strain RIC1, hits give low values 0.994 | S. cerevisiae deletion strains, locus YLR058C, strain SHM2, hits give low values 1.01 | S. cerevisiae deletion strains, locus YLR102C, strain apc9, hits give low values 1.01 | S. cerevisiae deletion strains, locus YLR113W, strain HOG1, hits give low values 1.03 | S. cerevisiae deletion strains, locus YLR221C, strain rsa3, hits give low values 1.01 | S. cerevisiae deletion strains, locus YLR258W, strain gsy2, hits give low values 1.03 | S. cerevisiae deletion strains, locus YLR262C, strain YPT6 (second series), hits give low values 0.996 | S. cerevisiae deletion strains, locus YLR262C, strain YPT6, hits give low values 0.997 | S. cerevisiae deletion strains, locus YLR268W, strain sec22, hits give low values 1.04 | S. cerevisiae deletion strains, locus YLR320W, strain mms22, hits give low values 1.03 | S. cerevisiae deletion strains, locus YLR330W, strain CHS5, hits give low values 1.01 | S. cerevisiae deletion strains, locus YLR342W, strain FKS1 (second series), hits give low values 1.01 | S. cerevisiae deletion strains, locus YLR342W, strain FKS1, hits give low values 1.01 | S. cerevisiae deletion strains, locus YLR357W, strain rsc2, hits give low values 1.02 | S. cerevisiae deletion strains, locus YLR370C, strain arc18, hits give low values 1.02 | S. cerevisiae deletion strains, locus YLR371W, strain rom2, hits give low values 1.03 | S. cerevisiae deletion strains, locus YLR384C, strain iki3, hits give low values 1 | S. cerevisiae deletion strains, locus YLR418C, strain cdc73, hits give low values 1.05 | S. cerevisiae deletion strains, locus YML016C, strain PPZ1, hits give low values 1.01 | S. cerevisiae deletion strains, locus YML032C, strain rad52, hits give low values 1.01 | S. cerevisiae deletion strains, locus YML120C, strain ndi1, hits give low values 1.03 | S. cerevisiae deletion strains, locus YML124C, strain tub3, hits give low values 1.02 | S. cerevisiae deletion strains, locus YMR058W, strain fet3, hits give low values 1.03 | S. cerevisiae deletion strains, locus YMR078C, strain ctf18, hits give low values 1.02 | S. cerevisiae deletion strains, locus YMR125W, strain sto1, hits give low values 0.999 | S. cerevisiae deletion strains, locus YMR129W, hits give low values 1.03 | S. cerevisiae deletion strains, locus YMR205C, strain PFK2, hits give low values 1.02 | S. cerevisiae deletion strains, locus YMR223W, strain ubp8, hits give low values 1.01 | S. cerevisiae deletion strains, locus YMR231W, strain pep5, hits give low values 1.01 | S. cerevisiae deletion strains, locus YMR263W, strain SAP30, hits give low values 1.02 | S. cerevisiae deletion strains, locus YMR307W, strain GAS1, hits give low values 1 | S. cerevisiae deletion strains, locus YNL067W, strain RPL9B, hits give low values 1.02 | S. cerevisiae deletion strains, locus YNL071W, strain lat1, hits give low values 1 | S. cerevisiae deletion strains, locus YNL128W, strain TEP1, hits give low values 1.03 | S. cerevisiae deletion strains, locus YNL153C, strain GIM3, hits give low values 1.02 | S. cerevisiae deletion strains, locus YNL183C, strain NPR1, hits give low values 0.974 | S. cerevisiae deletion strains, locus YNL209W, strain ssb2, hits give low values 1.01 | S. cerevisiae deletion strains, locus YNL233W, strain BNI4, hits give low values 1.03 | S. cerevisiae deletion strains, locus YNL248C, strain rpa49, hits give low values 1.03 | S. cerevisiae deletion strains, locus YNL250W, strain rad50, hits give low values 1.03 | S. cerevisiae deletion strains, locus YNL271C, strain bni1, hits give low values 1.01 | S. cerevisiae deletion strains, locus YNL298W, strain CLA4, hits give low values 1.01 | S. cerevisiae deletion strains, locus YNL307C, strain MCK1, hits give low values 1.03 | S. cerevisiae deletion strains, locus YNL322C, strain KRE1 (second series), hits give low values 1 | S. cerevisiae deletion strains, locus YNL322C, strain KRE1, hits give low values 1.01 | S. cerevisiae deletion strains, locus YNR049C, strain mso1, hits give low values 1.04 | S. cerevisiae deletion strains, locus YNR052C, strain pop2, hits give low values 1.01 | S. cerevisiae deletion strains, locus YOL006C, strain TOP1, hits give low values 1.04 | S. cerevisiae deletion strains, locus YOL012C, strain htz1 0.788 | S. cerevisiae deletion strains, locus YOL147C, strain pex11, hits give low values 1.01 | S. cerevisiae deletion strains, locus YOR001W, strain rrp6, hits give low values 1.05 | S. cerevisiae deletion strains, locus YOR061W, strain CKA2, hits give low values 1.02 | S. cerevisiae deletion strains, locus YOR069W, strain VPS5, hits give low values 1.01 | S. cerevisiae deletion strains, locus YOR070C, strain gyp1, hits give low values 1.01 | S. cerevisiae deletion strains, locus YOR080W, strain dia2, hits give low values 1 | S. cerevisiae deletion strains, locus YOR083W, strain WHI5, hits give low values 1 | S. cerevisiae deletion strains, locus YOR106W, strain vam3, hits give low values 0.999 | S. cerevisiae deletion strains, locus YOR136W, strain idh2, hits give low values 1.02 | S. cerevisiae deletion strains, locus YOR144C, strain elg1, hits give low values 1.02 | S. cerevisiae deletion strains, locus YOR184W, strain ser1, hits give low values 1.03 | S. cerevisiae deletion strains, locus YOR231W, strain MKK1, hits give low values 1.04 | S. cerevisiae deletion strains, locus YOR265W, strain rbl2, hits give low values 1.03 | S. cerevisiae deletion strains, locus YOR270C, strain vph1, hits give low values 1.1 | S. cerevisiae deletion strains, locus YOR290C, strain snf2, hits give low values 1.02 | S. cerevisiae deletion strains, locus YOR316C, strain cot1, hits give low values 1.02 | S. cerevisiae deletion strains, locus YPL051W, strain arl3, hits give low values 1.02 | S. cerevisiae deletion strains, locus YPL055C, strain LGE1, hits give low values 1.06 | S. cerevisiae deletion strains, locus YPL078C, strain atp4, hits give low values 1.02 | S. cerevisiae deletion strains, locus YPL106C, strain sse1, hits give low values 1.01 | S. cerevisiae deletion strains, locus YPL240C, strain hsp82, hits give low values 1.01 | S. cerevisiae deletion strains, locus YPL241C, strain CIN2, hits give low values 1 | S. cerevisiae deletion strains, locus YPL256C, strain CLN2, hits give low values 1.03 | S. cerevisiae deletion strains, locus YPR119W, strain clb2, hits give low values 1.01 | S. cerevisiae deletion strains, locus YPR141C, strain kar3, hits give low values 1.02 | S. cerevisiae deletion strains, locus YPR163C, strain tif3, hits give low values 1.02 | S. cerevisiae deletion strains, locus YPR167C, strain met16, hits give low values 1.02 | S. cerevisiae deletion strains, strain wtn01, hits give low values 1.03 | S. cerevisiae strains, strain wild type, hits give low values 1.02
